This excerpt belongs to a sample that is enriched for hits.
Anthrax LF prot = Bacillus anthracis LF protease inhibitors, primary screen, biochemical, multiplex microsphere, MLPCN library; Lethal factor (Bacillus anthracis), P15917; multiplex microsphere protease cleavage assay; inhibition, % at 10 µM; 0.12% of 360,000 active; further: plate controls were buffer without enzyme for full effect and enzyme alone for no effect
BoNT F protease = BoNT/F light chain protease inhibitors, primary screen, biochemical, flow cytometry, MLPCN library; inhibition, % at 10 µM; 0.22% of 360,000 active; Botulinum neurotoxin type F light chain protease (Clostridium botulinum); Multiplex microsphere protease cleavage assay; in the data active means inhibition above about 35%, passing the limit was not always enough; inconclusive means no clear call, values can overlap the other calls; further: plate controls were buffer without enzyme for full effect and enzyme alone for no effect
TcdB inh = TcdB glycohydrolase inhibitors, primary screen, biochemical, single point, plate reader | Toxin B (Clostridioides difficile), P18177 | AID 652162, 2013 | 0.24% of 350,000 active | TcdB glycohydrolase enzymatic assay | inhibition, % at 9.99 µM; in the data active means inhibition above about 10%
Target sequence (P18177 whole entry, looked up): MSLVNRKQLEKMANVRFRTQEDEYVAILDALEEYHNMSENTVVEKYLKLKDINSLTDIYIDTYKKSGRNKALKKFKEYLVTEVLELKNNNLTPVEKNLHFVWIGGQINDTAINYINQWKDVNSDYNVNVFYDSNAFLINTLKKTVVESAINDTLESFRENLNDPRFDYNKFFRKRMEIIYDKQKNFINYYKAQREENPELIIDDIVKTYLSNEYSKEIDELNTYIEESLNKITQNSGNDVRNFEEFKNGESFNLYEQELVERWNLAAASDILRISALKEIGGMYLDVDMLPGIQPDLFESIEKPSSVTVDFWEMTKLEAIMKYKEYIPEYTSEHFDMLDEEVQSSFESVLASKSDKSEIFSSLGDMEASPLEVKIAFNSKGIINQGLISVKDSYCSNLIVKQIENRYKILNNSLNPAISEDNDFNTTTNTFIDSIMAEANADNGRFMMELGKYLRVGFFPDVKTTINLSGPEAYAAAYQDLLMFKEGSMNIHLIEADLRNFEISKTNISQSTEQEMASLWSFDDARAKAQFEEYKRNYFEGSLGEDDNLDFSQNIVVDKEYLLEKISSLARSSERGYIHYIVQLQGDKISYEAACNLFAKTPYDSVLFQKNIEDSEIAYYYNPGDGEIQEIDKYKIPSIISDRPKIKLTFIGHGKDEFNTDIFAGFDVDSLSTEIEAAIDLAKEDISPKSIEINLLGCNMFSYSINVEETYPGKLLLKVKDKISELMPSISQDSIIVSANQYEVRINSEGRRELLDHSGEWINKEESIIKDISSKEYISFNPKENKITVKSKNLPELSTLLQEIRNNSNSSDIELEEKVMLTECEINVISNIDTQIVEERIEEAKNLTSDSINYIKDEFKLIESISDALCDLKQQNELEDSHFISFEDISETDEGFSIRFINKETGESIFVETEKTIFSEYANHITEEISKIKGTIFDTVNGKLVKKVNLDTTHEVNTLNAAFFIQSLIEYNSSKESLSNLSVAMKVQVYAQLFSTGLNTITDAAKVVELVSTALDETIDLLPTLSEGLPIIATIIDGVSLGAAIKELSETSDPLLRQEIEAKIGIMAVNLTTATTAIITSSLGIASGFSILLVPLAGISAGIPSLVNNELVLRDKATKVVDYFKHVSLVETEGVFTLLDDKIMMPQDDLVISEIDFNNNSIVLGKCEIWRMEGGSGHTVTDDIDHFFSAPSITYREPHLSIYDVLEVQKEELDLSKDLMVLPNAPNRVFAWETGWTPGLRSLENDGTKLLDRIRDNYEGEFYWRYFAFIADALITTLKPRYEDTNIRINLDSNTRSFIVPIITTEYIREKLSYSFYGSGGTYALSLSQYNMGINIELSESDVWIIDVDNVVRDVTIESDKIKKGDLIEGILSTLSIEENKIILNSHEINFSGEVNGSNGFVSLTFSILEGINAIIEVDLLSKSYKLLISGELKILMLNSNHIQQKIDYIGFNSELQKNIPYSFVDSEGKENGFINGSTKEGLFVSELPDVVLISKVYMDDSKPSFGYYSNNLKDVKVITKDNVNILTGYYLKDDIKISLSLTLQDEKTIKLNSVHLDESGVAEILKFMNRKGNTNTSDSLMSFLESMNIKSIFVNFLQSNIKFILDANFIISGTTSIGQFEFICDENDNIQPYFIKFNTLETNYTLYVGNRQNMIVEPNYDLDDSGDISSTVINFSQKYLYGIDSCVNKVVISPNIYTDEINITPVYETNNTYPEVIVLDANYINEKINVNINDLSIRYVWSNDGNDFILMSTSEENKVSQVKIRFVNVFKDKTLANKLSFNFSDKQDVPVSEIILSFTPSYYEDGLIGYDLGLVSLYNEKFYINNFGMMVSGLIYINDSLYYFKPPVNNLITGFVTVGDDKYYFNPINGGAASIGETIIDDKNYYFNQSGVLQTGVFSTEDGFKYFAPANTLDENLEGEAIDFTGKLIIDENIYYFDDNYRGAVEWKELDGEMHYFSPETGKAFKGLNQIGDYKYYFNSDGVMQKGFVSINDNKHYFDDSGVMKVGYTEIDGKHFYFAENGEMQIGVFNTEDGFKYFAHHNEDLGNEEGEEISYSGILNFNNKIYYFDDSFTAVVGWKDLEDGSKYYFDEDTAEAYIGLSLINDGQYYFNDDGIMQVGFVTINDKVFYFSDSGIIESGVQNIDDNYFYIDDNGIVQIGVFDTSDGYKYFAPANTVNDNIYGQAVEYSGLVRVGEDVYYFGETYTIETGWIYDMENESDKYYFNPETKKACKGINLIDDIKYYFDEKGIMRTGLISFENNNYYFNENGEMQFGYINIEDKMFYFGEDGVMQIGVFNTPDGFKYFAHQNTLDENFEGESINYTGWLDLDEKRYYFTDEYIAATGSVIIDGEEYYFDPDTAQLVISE
BoNT A protease = BoNT/A light chain protease inhibitors, primary screen, biochemical, flow cytometry, MLPCN library; multiplex microsphere protease substrate cleavage; Botulinum neurotoxin type A light chain protease (Clostridium botulinum A str. ATCC 3502); 0.17% of 360,000 active; inhibition, % at 10 µM; further: plate controls were buffer without enzyme for full effect and enzyme alone for no effect
Autofluor counter = counter-screen for toxin protease inhibitors: compound fluorescence. fluorescence intensity (concentration not given with the values). 3.1% of 360,000 active. compound autofluorescence counterscreen, microsphere flow cytometry; hits give high values; in the data active means fluorescence intensity above about 16000; inconclusive means no clear call, values can overlap the other calls
The depositor's hits bear a star. Unless noted, no stated cut-off is given here; in the data, active means inhibition above about 30%; inconclusive means no clear call, values can overlap the other calls; inactive means below that.

For Cc1ccc(Oc2ncnc(N)c2[N+](=O)[O-])cc1 the results were Anthrax LF prot -0.7, BoNT F protease -3.2, TcdB inh 0.1, BoNT A protease 0.6 and Autofluor counter 3570.
CCC(=O)N(C)C[C@H]1Oc2ncc(/C=C/c3ccccc3)cc2C(=O)N([C@H](C)CO)C[C@@H]1C was read as TcdB inh 2.4.
`O=C(CSc1nc2c(c(=O)[nH]1)CCC2)Nc1ccc(F)cc1` gave Anthrax LF prot -2.5, BoNT F protease -12.3, TcdB inh 1.3, BoNT A protease -1.4 and Autofluor counter 4196.
For CC(C)NC(=O)Nc1ccc2c(c1)C(=O)N([C@@H](C)CO)C[C@H](C)[C@@H](CN(C)S(=O)(=O)c1ccc(F)cc1)OCCCC[C@H](C)O2 the results were TcdB inh 0.9.
COc1ccc(C2(CNC(=O)/C=C/c3ccco3)CCCC2)cc1OC was read as Anthrax LF prot 2.4, BoNT F protease 2.7, TcdB inh 3.4, BoNT A protease 4.7 and Autofluor counter 19955*.
For CCOC(=O)c1c(C)n(C)c2ccc(OCC(O)Cn3c(C)nc4ccccc43)cc12 (stereo unspecified) the results were Anthrax LF prot -1.5, BoNT F protease -2.3, BoNT A protease inconclusive and Autofluor counter 23462*.
Screening CCn1c(=O)cc(SCC(=O)NCCN2CCN(Cc3ccccc3)CC2)c2ccccc21 returned Anthrax LF prot -4.2, BoNT F protease 0.1, BoNT A protease inconclusive and Autofluor counter 22769*.
Screening CN1C(=O)c2cc(NC(=O)C3CC3)ccc2OC[C@@H]2O[C@@H](CC(=O)NC3CCC3)CC[C@@H]21 returned TcdB inh -12.4.
Cc1ccc(S(=O)(=O)N2CCCC2)cc1C(=O)NCc1ccccn1 was read as Anthrax LF prot 3.0, BoNT F protease 5.3, TcdB inh -1.3, BoNT A protease 3.9 and Autofluor counter 3959.
For c1ccc(COc2cccc(CN3CCN(c4ccccn4)CC3)c2)cc1 the results were Anthrax LF prot -2.5, BoNT F protease -3.0, BoNT A protease 0.3 and Autofluor counter 20483*.
`CCOc1ccc(NC2=C(Cl)C(=O)N(C3CCCCC3)C2=O)cc1` gave Anthrax LF prot -3.7, BoNT F protease -10.8, TcdB inh -1.1, BoNT A protease 1.3 and Autofluor counter 2463.
`C[C@H](CO)N1C[C@H](C)[C@@H](CN(C)Cc2ccc(Cl)c(Cl)c2)Oc2ccc(NC(=O)Cc3cn(C)c4ccccc34)cc2CC1=O` gave TcdB inh -0.2.
CCn1nc(C)c(/C=C/C(=O)Nc2ccc(C)cc2C)c1C was read as Anthrax LF prot 2.1, BoNT F protease 38.8*, TcdB inh 3.0, BoNT A protease 4.7 and Autofluor counter 2035.
For COC(=O)c1ccccc1NC(=O)COC(=O)c1ccc(C)c(NC(=O)c2ccco2)c1 the results were Anthrax LF prot -0.1, BoNT F protease -0.4, BoNT A protease inconclusive and Autofluor counter 21306*.
Screening Cn1cccc1C(=O)NS(=O)(=O)c1ccccc1Cl returned Anthrax LF prot -7.0, BoNT F protease 12.7, BoNT A protease inconclusive and Autofluor counter 13674.
COc1cc(NC(=O)C2CC(=O)NC3=C2C(=O)CCC3)cc(OC)c1 (stereo unspecified) was read as Anthrax LF prot -4.7, BoNT F protease -2.6, TcdB inh -0.6, BoNT A protease -2.1 and Autofluor counter 20659*.
O=[N+]([O-])c1cccc(/C=C/c2nc(C=Nc3ccc4ccccc4c3)c(O)o2)c1 was read as Anthrax LF prot 1.6, BoNT F protease 2.5, BoNT A protease -2.3 and Autofluor counter 17170*.
Screening CC1=CCC(C(=O)O)(C(=O)N/N=C/c2cccnc2)C(c2ccccc2)C1 (stereo unspecified) returned Anthrax LF prot -4.9, BoNT F protease -10.2, TcdB inh 1.4, BoNT A protease -1.9 and Autofluor counter 3835.
Screening Cc1cc(C)c2c(=O)n(-c3ccccc3)[nH]c2n1 returned Anthrax LF prot -7.8, BoNT F protease -1.9, BoNT A protease 0.6 and Autofluor counter 8630.
Screening CCc1noc(C)c1C(=O)N1CCCC1 returned Anthrax LF prot -0.9, BoNT F protease -0.3, TcdB inh 1.3, BoNT A protease inconclusive and Autofluor counter 16196*.
C/C=C/c1ccccc1[C@@H]1[C@@H](CO)N(C(=O)c2cccnc2)[C@H]1C#N was read as TcdB inh 0.4.
For COc1ccc2c(=O)cc(C(F)(F)C(F)(F)F)oc2c1 the results were Anthrax LF prot -4.2, BoNT F protease -1.7, BoNT A protease -1.4 and Autofluor counter 5991.
Screening Cc1ccc(-n2c(-c3ccc(Br)cc3)c[n+]3c2CCc2ccc4cccnc4c2-3)cc1 returned Anthrax LF prot 1.7, BoNT F protease 0.9, BoNT A protease -1.5 and Autofluor counter 21635*.
For CCOC(=O)c1sc(NC(=O)CSc2nnc(-c3ccc(OC)cc3)n2CCOC)nc1C the results were Anthrax LF prot -3.2, BoNT F protease -1.3, BoNT A protease 1.0 and Autofluor counter 22333*.
Screening CCn1ncc(C(=O)Nc2cc(C)on2)c1C returned Anthrax LF prot -6.2, BoNT F protease -1.4, BoNT A protease 0.9 and Autofluor counter 21849*.
`CCOC(=O)N1CCN(C(=O)c2cc3sccc3n2C)CC1` gave Anthrax LF prot -4.7, BoNT F protease 0.7, TcdB inh 0.1, BoNT A protease 0.7 and Autofluor counter 19772*.
COCc1cc(=O)[nH]c(/N=C(\N)Nc2ccc(Cl)c(Cl)c2)n1 was read as Anthrax LF prot inconclusive, BoNT F protease -57.0, TcdB inh 0.4, BoNT A protease -8.4 and Autofluor counter 3843.
CCN1[C@@H]2Cn3c(ccc(-c4cccnc4)c3=O)[C@H]1[C@@H](C(=O)NC1CCCC1)[C@@H]2CO was read as TcdB inh -0.3.
Screening Cc1ccc(/C=C2/Sc3ccccc3N(CC(=O)NCC3CCCO3)C2=O)cc1 (stereo unspecified) returned Anthrax LF prot -0.8, BoNT F protease -1.6, BoNT A protease 0.1 and Autofluor counter 5935.
`CCOc1ccccc1C1CC(=O)Nc2cc3c(cc21)OCCO3` (stereo unspecified) gave Anthrax LF prot -2.0, BoNT F protease -4.2, BoNT A protease -2.7 and Autofluor counter 16905*.
Screening O=C(Cc1ccccc1)N1CCCC(c2nc(-c3cccs3)no2)C1 (stereo unspecified) returned Anthrax LF prot -1.3, BoNT F protease -6.7, BoNT A protease -3.7 and Autofluor counter 23522*.
`CCOc1ccc2c(c1)n(CO)c(=S)n2CO` gave Anthrax LF prot -3.5, BoNT F protease 1.7, BoNT A protease inconclusive and Autofluor counter 22336*.
`O=C1CCN(C(=O)Nc2cccc(Cl)c2)N1` gave Anthrax LF prot -2.9, BoNT F protease -1.5, BoNT A protease -1.0 and Autofluor counter 22772*.
For COc1ccc(C(=O)NC(CC(=O)O)c2cc([N+](=O)[O-])ccc2Cl)c(SC)c1 (stereo unspecified) the results were Anthrax LF prot -0.9, BoNT F protease -1.8, TcdB inh 33.7*, BoNT A protease 0.5 and Autofluor counter 3844.
